Results published in PubChem BioAssay (Tox21).
Values without a mark were called inactive. Calls come from the whole dose curve; as a rule, active = well fitted inhibition curve with a large enough effect in the repeat runs (not every such curve was filed as active); inconclusive = weak or mixed curves; inactive = flat fitted curve, though single readings scatter.

The compounds below were run against Thyrotropin-releasing hormone receptor (Homo sapiens) (UniProt P34981) (assay: qHTS assay to identify small molecule antagonists of the thyrotropin-releasing hormone receptor (TRHR) signaling pathway (AID 1346877)). Conditions: TRHR-HEK293, TRH-induced calcium fluorescence, antagonist mode; series mostly up to 51.3 µM; activity, negative = inhibition: at the top concentration.
Excerpt: National Center for Advancing Translational Sciences [NCATS]
NIH Chemical Genomics Center [NCGC]
U.S. Environmental Protection Agency [EPA]
National Institutes of Environmental Health Sciences [NIEHS]
National Toxicology Program [NTP]
U.S. Food and Drug Administration [FDA]
Thyrotropin-releasing hormone (TRH) receptor (TRHR) is a G-protein-coupled receptor which binds the tripeptide thyrotropin releasing hormone. TRHR is found in the brain and, when bound by TRH, acts (through phospholipase C) to increase intracellular inositol trisphosphate. It plays a crucial role in the anterior pituitary where it controls the synthesis and secretion of thyroid stimulating hormone and prolactin. The TRHR-Hek293 assay is a cell-based assay, and it has the potential to screen G protein-coupled receptors. A compound/drug can either activate (agonist) or suppress (antagonist) GPCRs that can be monitored by levels of intracellular calcium. In this assay, the Tox21 10K compound library was screened to identify potential TRHR antagonists.
Tox21 Assay Protocol Summary:
The TRHR-Hek293 cells were dispensed at 1500cells/4uL/well in 1536-well black-clear bottom plates using a Multidrop dispenser. After the assay plates were incubated at a 37 C/5% CO2 incubator for 18 hours, 4 uL of Dye-Loading Solution was added to each well. The plates were incubated at 37 C for 2 hours. For agonist mode, 23 nL of compounds dissolved in DMSO, positive controls or DMSO only was transferred to the assay plate by a pin tool. The fluorescence intensity in the plates was measured using FDSS 7000EX kinetic plate reader for 3 min at 1 sec intervals. For antagonist mode, 23 nL of compounds dissolved in DMSO, positive controls or DMSO only was transferred to the assay plate by a pin tool. After 5 min incubation at room temperature, 1 uL of TRH was added on the top of the cell/compound mixtures to achieve a final agonist concentration of 1 nM. The fluorescence intensity in the plates was measured using FDSS 7000EX kinetic plate reader for 3 min at 1 sec intervals. Each test compound was measured at 15 concentrations and in triplicates.
% is set by controls: 0 for no effect and ±100 for the full control effect.

Sequence of Thyrotropin-releasing hormone receptor (Homo sapiens) (P34981 whole entry, looked up): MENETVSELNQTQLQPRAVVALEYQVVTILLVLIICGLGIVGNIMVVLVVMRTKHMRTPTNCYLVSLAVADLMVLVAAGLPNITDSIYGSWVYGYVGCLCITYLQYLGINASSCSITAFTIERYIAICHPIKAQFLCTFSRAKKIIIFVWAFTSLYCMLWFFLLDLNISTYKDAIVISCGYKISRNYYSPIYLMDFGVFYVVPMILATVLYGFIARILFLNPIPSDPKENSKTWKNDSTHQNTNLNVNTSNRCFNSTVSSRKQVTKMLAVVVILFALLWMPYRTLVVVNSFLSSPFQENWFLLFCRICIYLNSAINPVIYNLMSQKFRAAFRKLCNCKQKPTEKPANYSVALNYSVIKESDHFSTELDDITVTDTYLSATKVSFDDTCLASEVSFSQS

Point of comparison: Cc1ccc(C)c(N)c1, “activity, negative = inhibition” value -0.805%. Against it:
- CC(=O)OC1C2(C)CCC(C2)C1(C)C (stereo not given) — higher, 5.05%
- O=C1CCCCC1C1CCCCC1 (stereo not given) — higher, 1.69%
- FC(F)(F)C(Cl)(Cl)Cl — higher, 0.761%
- OC[C@H]1O[C@@H](O[C@H]2[C@H](O)[C@@H](O)[C@H](O)O[C@@H]2CO)[C@H](O)[C@@H](O)[C@H]1O — lower, -3.16%
- NNS(=O)(=O)c1ccc(Oc2ccc(S(=O)(=O)NN)cc2)cc1 — higher, 2.06%
- O=C1C=CC(=O)O1 — higher, 0.827%
- CCNCCO — lower, -2.79%
- CC(C)C1=CC2=CC[C@@H]3[C@](C)(CCC[C@@]3(C)C(=O)O)[C@H]2CC1 — lower, -16.1%
- CC(=O)OC(C)OC(C)=O — higher, 0.552%
- Cc1ccc([N+](=O)[O-])cc1Cl — higher, 4.38%
- OCCN(CCO)c1ccccc1 — lower, -8.43%
- CCCCCCCCCC/C=C/C#N — higher, 4.52%
- COc1ccc(Nc2ccc(OC)cc2)cc1 — lower, -2.66%
- CCC1(C)NC(=O)NC1=O (stereo not given) — higher, 10.3%
- COc1cc2c(cc1N)oc1ccccc12 — higher, 2.62%
- C=CC1CO1 (stereo not given) — higher, 7.71%

Point of comparison: CCCN(CCC)C(=O)C(CCC(=O)O)NC(=O)c1ccccc1 (stereo not given), “activity, negative = inhibition” value -1.57% [at 23.6 µM]. Against it:
- CCN(CC)CCNC(=O)COc1ccc(Cl)cc1 — higher, -0.899% [at 23.6 µM]
- O=c1[nH]cnc2c1ncn2[C@@H]1O[C@H](CO)[C@@H](O)[C@H]1O — lower, -7.22% [at 23.6 µM]
- CCCCNc1ccc(C(=O)OCCN(CC)CC)cc1 — higher, 0.788% [at 23.6 µM]
- Cc1cc2c(s1)Nc1ccccc1N=C2N1CCN(C)CC1 — higher, 1.82% [at 23.6 µM]
- COc1cc(N)c(Cl)cc1C(=O)NC1CCN(Cc2ccccc2)CC1 — higher, 0.577% [at 23.6 µM]
- CN1CCC[C@@H]1Cc1c[nH]c2ccc(CCS(=O)(=O)c3ccccc3)cc12 — higher, 0.706% [at 23.6 µM]
- CCN1CC(CCN2CCOCC2)C(c2ccccc2)(c2ccccc2)C1=O (stereo not given) — higher, 2.22% [at 23.6 µM]
- CCCCNc1cc(C(=O)O)cc(S(N)(=O)=O)c1Oc1ccccc1 — higher, 2.52% [at 23.6 µM]
- CC1(C)S[C@@H]2[C@H](NC(=O)C(C(=O)O)c3ccccc3)C(=O)N2[C@H]1C(=O)O (stereo not given in full) — lower, -9.94% [at 23.6 µM]
- CCC(=O)Nc1ccc(O)cc1 — higher, 1.01% [at 23.6 µM]
- CCCS(=O)c1ccc2nc(NC(=O)OC)[nH]c2c1 (stereo not given) — higher, 0.368% [at 23.6 µM]
- N#Cc1ccc(C(c2ccc(C#N)cc2)n2cncn2)cc1 — lower, -4.01% [at 23.6 µM]
- CN(CC1(C)CCCO1)S(=O)(=O)c1ccc(Cl)c(S(N)(=O)=O)c1 (stereo not given) — higher, 3.13% [at 23.6 µM]
- CN(CCCN1c2ccccc2CCc2ccccc21)CC(=O)c1ccc(Cl)cc1 — lower, -2.12% [at 23.6 µM]
- COc1ccc(S(=O)(=O)Nc2nnc(CC(C)C)s2)cc1 — lower, -5.27% [at 23.6 µM]
- CCC(=O)c1ccc2c(c1)N(CCCN(C)C)c1ccccc1S2 — higher, 3.01% [at 23.6 µM]
- C/C(=N\O)[C@@H](C)NCC(C)(C)CN[C@H](C)/C(C)=N/O — lower, -5.78% [at 23.6 µM]
- COC(=O)/C=C(/C)N — higher, -1.32% [at 23.6 µM]
- FC(F)(F)C(F)(F)C(F)(F)C(F)(F)C(F)(F)C(F)(F)C(F)(F)C(F)(F)Br — lower, -2.03% [at 23.6 µM]
- COC(=O)N[C@H](C(=O)N[C@@H](Cc1ccccc1)[C@@H](O)CN(Cc1ccc(-c2ccccn2)cc1)NC(=O)[C@@H](NC(=O)OC)C(C)(C)C)C(C)(C)C — higher, 4.09% [at 23.6 µM]
- CCCCOc1cc(C(=O)NCCN(CC)CC)c2ccccc2n1 — higher, 6.39% [at 23.6 µM]

C[C@@H]1CN(c2c(F)c(N)c3c(=O)c(C(=O)O)cn(C4CC4)c3c2F)C[C@H](C)N1 showed an activity, negative = inhibition of 0.314% [at 10.5 µM].
